From PubChem BioAssay (NCATS) come the findings set out here.

SMILES strings stand for the structures. Inconclusive results are not listed. Calls of active or inactive are those of the source. Calls follow the shape of the dose curve; as a rule, active = well fitted cell-killing curve with a large enough effect; inconclusive = small, poorly fitted or top-dose-only effect, or effect the other way; inactive = no such curve, though single readings can be large or run the other way.
Potency is read from the fitted curve at half-maximal effect.

The nature of the assay: Viability qHTS for spleen associated tyrosine kinase inhibitor (SYKi) naive MV4-11 cells (AID 1963823). Also: nearly all actives have a fitted effect of over 40% in size. The settings on record: MV4-11 AML viability, CellTiter-Glo luminescence, 72 h; series mostly up to 45 µM; viability (% of control): at the top concentration. The method in brief: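 qHTS, SYK inhibitor-naive MV4-11; 500 cells/well; 72 hr compound exposure, 37 C; CellTiter-Glo added, 10 min RT; luminescence read.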
A general note: qHTS replaces the single test concentration by a dilution series.
As for `COc1ccc(C2=CC(=O)OC2Cc2ccc(O)cc2)c(O)c1` (stereo not drawn), the “viability (% of control)” value was 66.8% (inactive).

In the case of `C=CC1C(OC2OC(CO)C(O)C(O)C2O)OC=C2C(=O)N3C(C(=O)O)Cc4c([nH]c5ccccc45)C3CC21` (stereo not drawn), the “viability (% of control)” value is 71.7% [at 17.3 µM] (inactive).

Take `CC/C=C\CC1C(=O)C=CC1(CCCCC1CCC(=O)O1)OC(C)=O` (stereo not drawn): the Potency was 12.8 µM (active).

On to `O=C(O)c1c[nH]c2c(ccc3ccccc32)c1=O`, for which the Potency is 23.1 µM (active).

For `CC(=O)C1CCC(=O)N1Cc1ccccc1` (stereo not drawn), the “viability (% of control)” value is 78.7% (inactive).

Regarding `CC1=CCC[C@@H]2[C@@](C)(CCc3ccoc3)[C@H](C(=O)O)CC[C@@]12C`, the Potency is 2.86 µM (active).

In the case of `C/C=C1/[C@H](O[C@@H]2O[C@H](CO)[C@@H](O)[C@H](O)[C@H]2O)OC=C(C(=O)OC)[C@H]1CC(=O)OCCc1ccc(OC(=O)C[C@@H]2C(C(=O)OC)=CO[C@@H](O[C@@H]3O[C@H](CO)[C@@H](O)[C@H](O)[C@H]3O)/C2=C/C)cc1`, the viability (% of control) is 67.3% [at 9.25 µM] (inactive).

As to `CC1=CC(=O)C(C(C)C)=CC1=O`, the “viability (% of control)” value was 81.2% (inactive).

For the compound `C=C1CC2OC(=O)C(=C)C2C(O)/C=C(\C)CCC1O` (stereo not drawn), the Potency is 18.4 µM (active).

For the compound `C=C1CC[C@H]2C(=C)CC[C@H]3C(=C)C(=O)O[C@@H]3[C@@H]12`, the Potency was 4.11 µM (active).

As to `CS(=O)(=O)N(CC(=O)NCC1CC1)c1cc(C(F)(F)F)ccc1Cl`, the “viability (% of control)” value was 78.3% (inactive).

Turning to `COC(=O)C1=C(C)NC(C)=C(C(=O)OCCN(C)Cc2ccccc2)C1c1cccc([N+](=O)[O-])c1` (stereo not drawn), the Potency is 11.9 µM (active).

For the compound `C=C1CC[C@@H]2[C@](C)(CO[C@@H]3O[C@H](CO)[C@@H](O)[C@H](O)[C@H]3O)[C@H](O)CC[C@@]2(C)[C@@H]1C/C=C1/C(=O)OC[C@H]1O`, the “viability (% of control)” value is 59% [at 17.3 µM] (inactive).
